Assay results from PubChem BioAssay AID1974 (The Scripps Research Institute Molecular Screening Center, 2009).
Hit rate of the full screen: of about 300,000 compounds, about 3,200 (1.1%) were called active. For the sample, actives were picked, then their nearest neighbours and some compounds at random. Unmarked numbers belong to inactive results.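 How the source made its calls: active means inhibition above the campaign mean inhibition plus 3 SD (cut at about 35% in these data); inactive means the rest.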

What follows are compounds tested against Glutathione S-transferase omega-1 (Homo sapiens) (UniProt P78417) (assay: inhibitors of recombinant GSTO1, primary screen, counter-screen for RBBP9 inhibitor project, biochemical, fluorescence polarization (AID 1974;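 further: 0% = GSTO1-1 with DMSO and 100% = wells lacking GSTO1-1 enzyme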)). Conditions: recombinant GSTO1, activity-based probe fluorescence polarization; at 5.96 µM; stronger effect = higher value.
Sequence of Glutathione S-transferase omega-1 (Homo sapiens) (P78417 whole entry, looked up): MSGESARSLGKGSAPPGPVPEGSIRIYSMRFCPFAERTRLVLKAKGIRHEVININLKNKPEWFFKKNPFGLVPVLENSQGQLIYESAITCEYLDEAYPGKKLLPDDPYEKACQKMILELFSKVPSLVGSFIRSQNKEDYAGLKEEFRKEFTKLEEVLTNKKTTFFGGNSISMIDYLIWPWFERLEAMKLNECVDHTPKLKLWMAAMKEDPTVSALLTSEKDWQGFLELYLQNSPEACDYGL

SMILES | inhibition
Cc1ccsc1C(=O)N/N=C/c1ccc([N+](=O)[O-])cc1 | 0.47%
CCCn1c(C)cc(-c2csc(NC(=O)CCc3nc4ccccc4c(=O)[nH]3)n2)c1C | -4.01%
CC(C)(C)C(=O)COC(=O)c1cc(S(=O)(=O)N2CCCCC2)ccc1N1CCOCC1 | -0.05%
Cn1ccsc1=NC(=O)c1cc(S(=O)(=O)N2CCOCC2)ccc1Cl | -4.31%
CCOC(=O)c1ccc(NC(=O)c2c(N)n(C)c(=O)[nH]c2=O)cc1 | -7.15%
CCOC(=O)N1CCC(c2cc(=O)n(-c3ccccc3)[nH]2)CC1 | 37.3% (active)
COc1ccccc1CN1CC(C(=O)NCCc2cn[nH]c2)CCC1=O (stereo unspecified) | -2.71%
COCCN1C=C2C(=O)C(C)(OC(=O)C3CCCC3)C(=O)C=C2C=C1c1ccsc1 (stereo unspecified) | 45.6% (active)
COc1ccc(NC(=O)CCC(=O)N2CCN(S(=O)(=O)c3ccc(C)cc3)CC2)c(OC)c1 | -6.89%
COc1ccc(C(C(=O)NC2CCCCC2)N(C(=O)c2snc(C(N)=O)c2N)c2ccccc2OC)cc1 (stereo unspecified) | -5.23%
CC(=O)N(Cc1cc(=O)[nH]c2ccccc12)c1ccc(C)cc1C | -13.1%
CCCCN1C(N)=NC[C@@H]1Cc1ccccc1 | -4.9%
CCn1c(SC(C)C(=O)Nc2ccc(N3CCOCC3)cc2)nnc1-c1ccco1 (stereo unspecified) | -7.32%
C=CCNC(=O)c1ccccc1SCc1c(C)noc1C | 55.2% (active)
OCC[C@H]1C[C@H](O)[C@@H](O)[C@]2(Cc3ccccc3CO2)O1 | 2.49%
COc1ccc(S(=O)(=O)NCCCc2ccccc2)cc1 | 6.84%
CC1C(=O)Nc2ccccc2N1C(=O)c1c(F)cccc1F (stereo unspecified) | 4.45%
CC(OC(=O)CCCOc1ccccc1)C(=O)Nc1ccc(Cl)cn1 (stereo unspecified) | -0.72%
COc1ccc(C)cc1Nc1nc(-c2c(C)[nH]c3ccccc23)cs1 | 0.17%
O=c1cc(O)nc(SCc2ccccc2Cl)[nH]1 | -11.3%
CC1=CC(C)(C)Nc2ccc(OC(=O)C(Cc3ccccc3)N3C(=O)C4CCCCC4C3=O)cc21 (stereo unspecified) | 18.1%
CCN(CC(=O)Nc1c(F)cccc1F)C(=O)c1ccc(S(=O)(=O)N2CCCCC2)cc1 | 3.32%

SMILES | inhibition
CCOC(=O)c1ccccc1NC(=O)c1c(N)n(C)c(=O)[nH]c1=O | -3.83%
Cn1c(-c2ccco2)nc2cc3ccccc3cc21 | 1.91%
Cc1ccccc1Cn1c(=O)[nH]c2ccccc21 | 8.19%
C/C(=N\NC(=O)CC(C)C)c1c(C(F)(F)F)[nH]n(-c2nc3ccccc3s2)c1=O | -27.6%
CC(=O)Nc1ccc(C(=O)Nc2cccc(S(=O)(=O)NC3=NCCC3)c2)cc1 | 0.43%
CC1=C/C(=N\OS(=O)(=O)c2ccccc2)C=CC1=O | 49.7% (active)
O=C(CCl)Nc1cccc(CP(=O)(c2ccccc2)c2ccccc2)c1 | 87.8% (active)
COc1cc(/C=C2/C(=O)NN(c3cccc(Cl)c3)C2=O)cc(Br)c1O | -21.9%
CCN1CCN(c2ccc(S(=O)(=O)N3CCCCC3)cc2NC(=O)c2cccc(NC(C)=O)c2)CC1 | 0.88%
CCn1cc(C(=O)NC2CCCCCC2)c(=O)c2cc(S(=O)(=O)N3CCCCC3)ccc21 | 0.56%
Cc1cccc(C)c1NC(=O)CNC(=O)c1c(C)nn(-c2ccccc2)c1C | -1.44%
Cc1nc2ccccc2c(=O)n1-c1ccc(F)c(NC(=O)c2cccs2)c1 | -6.66%
O=C(Nc1cc2c3c(c1)CC(=O)N3CCC2)c1ccccc1F | -2.65%
Cn1c(SCC(=O)N/N=C/c2ccc(O)c(O)c2)nc2ccccc21 | 52% (active)
CSc1nc2ccccc2c(=O)n1Cc1ccc(F)cc1 | -7.17%
NC(=O)C1=C[C@@H](c2ccc3c(c2)OCO3)C[C@@H](OCCCCO)O1 | 14.6%
CS(=O)(=O)c1ccc(C(=O)OCC(=O)NNC(=O)COc2ccc(Cl)cc2)cc1 | 1.2%
CCOc1ccc(N2CC(C(=O)N/N=C/c3sccc3C)CC2=O)cc1 (stereo unspecified) | 8.53%
C[C@H]1CC[C@]2(O[C@@H](CCO)C[C@@H](O)[C@@H]2O)O1 | 1.91%
COc1ccccc1CCCNC(=O)C1CCC(=O)N(CCN2CCOCC2)C1 (stereo unspecified) | 63.1% (active)
COc1cc(CC(=O)Nc2nc(-c3ccc(F)c(F)c3)cs2)cc(OC)c1OC | -6.41%
Cc1c(C)c2ccc(OCC(=O)N3CCC(C(=O)O)CC3)c(C)c2oc1=O | -1.66%

SMILES | inhibition
CCOc1cc(/C=N/NC(=O)c2cccc(S(=O)(=O)N3CCOCC3)c2)ccc1OCC(=O)N(C)C | 5.36%
O=C(NCCCN1CCCC1=O)c1ccc(S(=O)(=O)Nc2ccccc2)cc1 | 0.39%
O=C(NCc1ccccn1)Nc1ccc(Cl)cc1 | -3.8%
CC1(C)S[C@@H]2[C@H](N=CN3CCCCCC3)C(=O)N2[C@H]1C(=O)O | 1.77%
CS(=O)(=O)n1nc(-c2ccco2)nc1N | -5.37%
OCCn1c(-c2ccccc2)csc1=Nc1ccccc1 | -1.25%
O=C(Cc1ccc(Br)cc1)NCCN1CCOCC1 | -0.16%
CCc1nnc(NC(=O)CSc2nc(SC)ns2)s1 | 47.1% (active)
OCC[C@H]1C[C@H](O)[C@@H](O)[C@]2(CCc3ccccc3O2)O1 | 3.69%
COc1ccc(NC(=O)CSc2ncnc3[nH]ncc23)cc1 | 36.4% (active)
COC(=O)c1ccc(CSc2nncn2C)cc1 | -6.04%
CCCCN(C(=O)CCNC(=O)NC12CC3CC(CC(C3)C1)C2)c1c(N)n(CCCC)c(=O)[nH]c1=O | -0.02%
CCn1c(SCC(=O)N/N=C/c2ccncc2)nc2ccccc21 | -0.27%
O=C(Nc1ccc(S(=O)(=O)N2CCCCC2)cc1)C1CCN(C(=O)c2ccc(F)cc2)CC1 | -4.69%
O=[N+]([O-])c1ncc(Br)cc1Nc1ccccc1 | 13.4%
Cc1nn(-c2ccccc2)c(C)c1NC(=O)COc1ccc(Cl)cc1Cl | 8.17%
CCOc1c(Br)cc(/C=C2\C(=O)N(CCC#N)N=C2C)cc1OC | 39.6% (active)
Cc1ccc(S(=O)(=O)CC(=O)Nc2sc(C)c(C)c2C(N)=O)cc1 | 0.44%
COc1ccc(NC(=O)CSc2nnc(Cc3ccccc3)c(=O)n2N)cc1 | 36.1% (active)
COc1ccccc1C1C(C#N)=C(N)Oc2c1c(-c1ccccc1)nn2-c1ccccc1 (stereo unspecified) | 59.1% (active)
Cc1cccc(N2CC(C(=O)Nc3ccccc3N3CCCC3)CC2=O)c1C (stereo unspecified) | -3.75%
Cc1onc(C(=O)NN)c1-c1csc(COc2ccccc2)n1 | 10.4%

SMILES | inhibition
CSc1nsc(SCC(=O)Nc2cc(C(=O)O)ccc2C)n1 | -0.11%
O=C(c1cc2cc(Br)cc(Br)c2oc1=O)N1CCOCC1 | 5.88%
COc1ccc(S(=O)(=O)/N=C2\C=C(NS(=O)(=O)c3ccccc3)C(=O)c3ccccc32)cc1 | 58.3% (active)
COC(C[C@@H](O)C[C@H](O)[C@H](C)OCc1ccccc1)OC | 3.16%
COCCCN(C(=O)CSCc1ccc(C)cc1)c1c(N)n(Cc2ccccc2)c(=O)[nH]c1=O | -12.2%
COc1cccc(N2CC(NS(=O)(=O)c3cccs3)CC2=O)c1 (stereo unspecified) | 7.08%
O=[N+]([O-])c1ccc(N=Cc2c(O)ccc3ccccc23)cc1 | 37.5% (active)
CCOC(=O)c1c(C)oc2cc(Sc3ccccc3)c(O)c(O)c12 | 47.9% (active)
Cc1ccc(NC(=O)C2CC(=O)N(c3ccc4c(c3)OCCO4)C2)cc1S(=O)(=O)N1CCCCCC1 (stereo unspecified) | 0.87%
O=C(NCc1ccccc1Cl)C(=O)NCC1CCCN1S(=O)(=O)c1cccs1 (stereo unspecified) | 4.65%
Cc1nc2c(c(C)nn2-c2ccccc2)c(C)c1C | 15.1%
O=[N+]([O-])c1ccc(S(=O)(=O)Nc2cccc(-c3ccc(N4CCCC4)nn3)c2)cc1 | -8.25%
CCCCN(C1CCS(=O)(=O)C1)S(=O)(=O)c1ccc(C(C)C)cc1 (stereo unspecified) | -0.04%
CCC(C)CCN1CCN=C1N(C)C (stereo unspecified) | 0.8%
CCC1(CC)Cc2ccccc2-c2nc(CCl)[nH]c(=O)c21 | 84.7% (active)
Cc1nn(-c2ccccc2)c2c1C(c1ccc(F)cc1)C(C#N)=C(N)O2 (stereo unspecified) | 25.3%
O=C1NCCn2nc3ccccc3c21 | 3.49%
Cc1ccc(/C=N/NC(=O)CN2CCN(Cc3ccccc3)CC2)s1 | -7.48%
O=C(CCN1C(=O)c2ccccc2C1=O)NCCN1CCOCC1 | 6.46%
O=C(Oc1ccc(-c2nnco2)cc1)c1ccc(F)c(S(=O)(=O)N2CCOCC2)c1 | 3.94%
